Activity calls are given as the source filed them. The rule behind the calls is not given here.
tested on: HIV-1 nucleocapsid protein NCp7 (binding to TG oligonucleotide); assay: HIV Nucleocapsid (AID 346); conditions: HIV-1 NC / fluorescein-TGTGTGTG probe, fluorescence polarization;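 note: potency is for inhibitors that block NC binding and lower polarization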
Method: NCGC Assay Overview: HIV-1 nucleocapsid protein (HIV-1 NC) is a small (6.5 kDa) basic zinc-finger protein which participates in packaging of viral genomic RNA. The spacing and metal-chelating residues (3 Cys, 1 His) of the Cys-X2-Cys-X4-His-X4-Cys Zn fingers are conserved among all known retroviruses (J. Med. Chem. 1998, 41, 1371-1381). HIV-1 NC was assayed for its binding to the consensus sequence single-stranded 5'-TGTGTGTG. […] High salt was included to increase the stringency of binding and inhibitor screen. Reducing agents and zinc were present to stabilize the nucleocapsid zinc-finger protein.
NCGC Assay Protocol Summary: Buffer. Hepes pH 7.5, 250mM NaCl, 1uM ZnCl2. 0.004% polyethylene glycol 20000. TCEP (100 uM) and 2-Mercaptoethanol (5 mM), added fresh the day of the experiment. Reagents/Controls. 10 nM TG4xF only in columns 3 and 4 as negative control. 10 nM TG4xF/100 nM HIV-1 NC in columns 1, 2, 5-48. Titration of control compound NSC-13778 (from 20 mM, then 1:2) pin-transferred to column 2. Assay Steps. Two uL of reagents were dispensed to 1536-well Kalypsys black plates. The plates were centrifuged for 1 min at 1000 rpm. Compounds and controls (20 nL) were transferred via Kalypsys PinTool. The plates were incubated for 1 hr at room temperature, and then read on ViewLux (Perkin-Elmer). High-throughput CCD imager using fluorescein polarization filter set and 45 seconds exposure time.
Potency is the fitted concentration of half-maximal effect.

SMILES	Potency
COc1ccc(Oc2ncc3nc(-c4cccs4)c(=O)n(Cc4cccs4)c3n2)cc1	> 20 µM (inactive)
COc1ccccc1CN1CCC2(CC1)CCN(C(=O)c1cc(C(F)(F)F)cc(C(F)(F)F)c1)CC2	> 20 µM (inactive)
COc1ccccc1CCn1c(=O)c(-c2ccc(F)c(F)c2)nc2cncnc21	> 20 µM (inactive)
CCNc1ncc2nc(C)c(=O)n(C)c2n1	> 20 µM (inactive)
COc1ccc(NC(=O)N2CCCC3(CCN(C(=O)c4cccc(F)c4)CC3)C2)cc1	> 20 µM (inactive)
CN1CCN(c2ncc3nc(CCc4ccccc4)c(=O)n(CCc4ccccc4)c3n2)CC1	> 20 µM (inactive)
Cc1ccccc1-c1nc(N(C)C)c2ccccc2n1	> 20 µM (inactive)
O=C(c1csnn1)N1CCC[C@@]2(CCN(c3ccccc3)C2)C1	> 20 µM (inactive)
Fc1ccc(Nc2ncncc2-c2ccoc2)cc1	> 20 µM (inactive)
CN(C)c1ncc2nc(CCc3ccccc3)c(=O)n(-c3ccccc3)c2n1	> 20 µM (inactive)
O=c1c(-c2cccc(F)c2)nc2cncnc2n1C1CC1	> 20 µM (inactive)
Cn1c(=O)c(-c2ccc(Cl)cc2)nc2cnc(Nc3ccccc3)nc21	> 20 µM (inactive)
Clc1ccccc1-c1nc(-n2ccnc2)c2ccccc2n1	> 20 µM (inactive)
CN1CCN(c2ncc3nc(-c4cc(F)cc(F)c4)c(=O)n(-c4ccccc4)c3n2)CC1	> 20 µM (inactive)
O=C(c1cccc(F)c1)N1CCC[C@@]2(CCN(C(c3ccccc3)c3ccccc3)C2)C1	> 20 µM (inactive)
COC(=O)N1CCC2(CCN(C(=O)Nc3ccccc3)CC2)CC1	> 20 µM (inactive)
COc1ccc2[nH]cc(CCNc3cc(-c4cccc(C#N)c4)ncn3)c2c1	> 20 µM (inactive)
CN(C)c1ccnc(-c2ccccc2C(F)(F)F)n1	> 20 µM (inactive)
COc1ccccc1CNc1ncnc2ccc(-c3ccccc3CN(C)C)cc12	> 20 µM (inactive)
Cc1cccc(CNc2cc(-c3cccc(C#N)c3)ncn2)c1	> 20 µM (inactive)

SMILES	Potency
N#CCCn1c(=O)c(-c2ccc(F)cc2)nc2cnc(N3CCNCC3)nc21	> 20 µM (inactive)
COc1cccc(Cn2c(=O)c(-c3cccs3)nc3cnc(OCc4ccccc4)nc32)c1	> 20 µM (inactive)
CN(C)Cc1ccccc1-c1ccc2ncnc(NC3CCNCC3)c2c1	> 20 µM (inactive)
c1nc(NCCN2CCOCC2)c2cc(-c3ccc4c(c3)OCO4)ccc2n1	> 20 µM (inactive)
CC(=O)NCCNc1nc(-c2cccnc2)nc2ccccc12	> 20 µM (inactive)
c1cncc(CNc2nc(-c3ccoc3)nc3ccccc23)c1	> 20 µM (inactive)
COc1ccccc1CNc1ncncc1-c1cccc(NS(C)(=O)=O)c1	> 20 µM (inactive)
N#CCCn1c(=O)c(-c2cccs2)nc2cnc(OCc3ccccc3)nc21	> 20 µM (inactive)
O=C(c1ccncc1)N1CCC[C@@]2(CCN(c3ccccn3)C2)C1	> 20 µM (inactive)
N#Cc1cccc(-c2ccc3ncnc(NCc4cccnc4)c3c2)c1	> 20 µM (inactive)
CC(=O)N1CCC2(CC1)CCN(C(=O)Nc1cccc(C#N)c1)CC2	> 20 µM (inactive)
CCNc1ncc2nc(-c3cc(F)cc(F)c3)c(=O)n(CCOC)c2n1	> 20 µM (inactive)
Cn1cc(-c2nc3cnc(N4CCNCC4)nc3n(C3CC3)c2=O)c2ccccc21	> 20 µM (inactive)
CN(Cc1ccco1)c1ncnc2ccc(-c3ccc4c(c3)OCO4)cc12	> 20 µM (inactive)
c1ccc(-c2ccc(N3CC4(CCNCC4)C3)cc2)cc1	> 20 µM (inactive)
O=C(Nc1cccc(F)c1)N1CCC2(CC1)CCN(C(=O)c1ccco1)CC2	> 20 µM (inactive)
COc1ccc(-c2nc3cnc(N4CCOCC4)nc3n(CCC#N)c2=O)cc1	> 20 µM (inactive)
COc1ccc(CNc2ccnc(-c3ccoc3)n2)c(OC)c1	> 20 µM (inactive)
COc1ccc(CNc2ccnc(-c3ccccc3CN(C)C)n2)c(OC)c1	> 20 µM (inactive)
COc1ccc(C(=O)N2CCC3(CCN(Cc4ccccc4)CC3)CC2)cc1	> 20 µM (inactive)
